From PubChem BioAssay AID1671193 (National Center for Advancing Translational Sciences (NCATS), 2021)
Hit rate of the full screen: of about 150,000 compounds, about 180 (0.12%) were called active. Roughly 6% stayed inconclusive and do not appear here. This excerpt belongs to a sample that is enriched for actives. Unmarked numbers belong to inactive results. Calls follow the shape of the dose curve; as a rule, active = well fitted cell-killing curve with a large enough effect; inconclusive = small, poorly fitted or top-dose-only effect, or effect the other way; inactive = flat fitted curve, though single readings scatter.

Assay: GF-AFC viability counterscreen for inhibitors of alpha-synuclein gene (SNCA) expression; also: nearly all actives have a fitted effect of over 30% in size
Details: HEK-293-SNCA-luc viability, GF-AFC fluorescence, 24 h; series mostly up to 57.1 µM; activity change, negative = cytotoxicity: at the top concentration
Source text: Assay Submitter (PI): Daniel R. Scoles Ph.D.
Department of Neurology, University of Utah, Salt Lake City, Utah
Accumulation of alpha-synuclein is a main underlying pathological feature of Parkinson's disease (PD) and alpha-synucleinopathies, for which lowering expression of the alpha-synuclein gene (SNCA) is a potential therapeutic avenue. Using a cell-based luciferase reporter of SNCA expression we performed a quantitative high throughput screen (qHTS) of 155,885 compounds in dose response. The screening assay was generated using genome editing to insert the luciferase gene downstream and in frame of the SNCA gene in HEK-293 cells (1). A viability counterscreen using GF-AFC was used to eliminate cytotoxic and false positive compounds. After in silico analysis (clustering, removal of frequent hitter nuisance chemotypes), inhibitor compounds from the primary screen were selected for follow up and re-tested at 11-doses in the SNCA-luc cells (luciferase and GF-AFC confirmation), and in CMV-luc expressing cell line to flag general transcriptional repressors.
Described herein are the results of the GF-AFC viability counterscreen for SNCA inhibitors; inactivity (no decrease in fluorescence signal, not cytotoxic) is the desired output for this assay.
1. Dansithong, W., Paul, S., Scoles, D. R., Pulst, S. M., and Huynh, D. P. (2015) Generation of SNCA Cell Models Using Zinc Finger Nuclease (ZFN) Technology for Efficient High-Throughput Drug Screening. PLoS ONE 10, e0136930.
SEQUENCE No. (e.g., 1, 2, 3, etc.); […] (e.g., Cells, Incubation, Reagent, etc.); VALUE; DESCRIPTION
1; Cells; 4 uL; Dispense 1500 HEK-293-SNCA-luc cells/well into Greiner 1536-well white / solid bottom tissue culture treated plate. The plate was covered with metal lids with gas-exchange holes.
2; Incubate; 24 hours; Incubate at 37C, 5% CO2, 95% RH.
3; Compounds; 23 nL; Compounds and controls were transferred via a Kalypsys Pin Tool (Wako USA) equipped with a 1536-slotted pin array. The plate was covered with metal lids with gas-exchange holes.
4; Incubate; 24 hours; Incubate at 37C, 5% CO2, 95% RH.
5; Dispense; 1 uL; Dispense Gly-Phe-7-amino-4-trifluoromethylcoumarin (GF-AFC, prepared at 125 uM in PBS) was added. The plate was covered with metal lids with gas-exchange holes.
6; Incubate; 30 min; Incubate at 37C, 5% CO2.
7; Detector; Fluorescence; Measure fluorescence with ViewLux microplate reader (PerkinElmer) equipped with 405/10 excitation and 540/25 emission filters.
8; Dispense; 3 uL; Dispense ONE-Glo ([…]) lucifase detection reagent was added to each well. Plates were covered with metal lids with gas-exchange holes.
9; Incubate; 15 min; Incubate at room temperature.
10; Detector; Luminescence; Measure luminescence with ViewLux microplate reader (PerkinElmer) equipped with clear filters.
NOTES (numbers refer to sequence above)
1; HEK-293-SNCA-luc were cultured and suspended in phenol-red free DMEM (4.5 g/L glucose, 25 mM HEPES, cat #21063 (Thermo)).
3; Compounds were added to the assay plate in an 11-point intra plate dose response, 1:3 titration in DMSO with a final concentration range of […]. Vehicle-only plates, with DMSO being pin-transferred to every well, were inserted at the beginning of screening runs to confirm expected assay performance. Activity was normalized to wells containing medium only (-100% activity, full inhibition) and SNCA-luc cells treated with DMSO vehicle control (0% activity), contained on the same plate as test samples.
10; Signals were analyzed, and dose-response curves were fit using the Hill equation. Compounds in curve classes -1.1, -1.2, -2.1, -2.2 in the SNCA-luc assay were considered active. Compounds were eliminated from further consideration if also active (curve class -1.1, -1.2, -1.3, -1.4, -2.1, -2.2, -2.3, -2.4) in the GF-AFC cytotoxicity assay.
Potency is read from the fitted curve at half-maximal effect.

With `O=C(c1cccc(C(F)(F)F)c1)N1C[C@@H](CO)[C@H](c2ccccn2)C1` as the compound, how does the “activity change, negative = cytotoxicity” value read?
The value was 0.505%.

For `CCOc1ccc(NC(=O)CN(Cc2ccccc2)S(=O)(=O)c2ccc(Cl)cc2)cc1`, which “activity change, negative = cytotoxicity” value is on record?
Its value is 4.16%.

With `O=C1NCCCCCN(S(=O)(=O)c2ccc3c(c2)CCC3)[C@H]2CCCC[C@@H]12` as the compound, how does the “activity change, negative = cytotoxicity” value read?
The value was -24%.

For `CC(C)c1nc(-c2ccc(OC3CCN(C(=O)CCc4nc5ccccc5[nH]4)C3)cc2)no1` (stereo unspecified), which “activity change, negative = cytotoxicity” value is on record?
The value was -18.1%.

For `O=C(Nc1ccccc1)N1CCC(C(=O)N2CCCC(c3nc4ccncc4[nH]3)C2)CC1` (stereo unspecified), which “activity change, negative = cytotoxicity” value is on record?
Its value is -0.207%.

For `O=C(C1CCCC1)N1C[C@@H](CO)[C@H](c2ccncc2)C1`, which Potency is on record?
The Potency was 20 µM (active).

For `COc1ccc(-c2cc3c(nc2-c2ccccc2)nc(C(=O)NCCN(C)C)n3C)cc1OC`, which “activity change, negative = cytotoxicity” value is on record?
Its value is -13.2%.

Which “activity change, negative = cytotoxicity” value does the source give for `O=C(NC1CCN(c2nc3ncccc3o2)CC1)c1ccc(Cl)nc1` here?
The value was -25.4%.

For `CCCNC(=O)N1CCC2(CC1)CC(C(=O)N1CCOCC1)N(C)C2` (stereo unspecified), which “activity change, negative = cytotoxicity” value is on record?
The value was -3.1%.

Which “activity change, negative = cytotoxicity” value does the source give for `CCC1Oc2ccc(NC(=O)c3c(F)cccc3F)cc2CN(CCc2ccc(F)cc2)C1=O` (stereo unspecified) here?
The value was 6.09%.

For `O=C(NC[C@H]1OC[C@@H](NCc2ccccn2)[C@@H]1O)C1CCCC1`, which activity change, negative = cytotoxicity is on record?
The activity change, negative = cytotoxicity was -11.2% [at 87.6 µM].

Which “activity change, negative = cytotoxicity” value does the source give for `Cc1noc(C)c1CNC(=O)[C@H]1CN(Cc2ccccc2)C[C@H]1C(=O)O` here?
Its value is -8.06%.

With `COCCOC1CN(C2CCN(S(=O)(=O)c3cccs3)CC2)C12CCCCC2` (stereo unspecified) as the compound, how does the “activity change, negative = cytotoxicity” value read?
The value was 3.82%.

Which “activity change, negative = cytotoxicity” value does the source give for `CC(C)c1ccc(S(=O)(=O)N2CCc3nn(C)c(=O)n3CC2)cc1` here?
The value was 4.59%.

For `Oc1ccccc1CN1CCC(O)(c2csc(CN3CCN(c4ccccn4)CC3)n2)CC1`, which “activity change, negative = cytotoxicity” value is on record?
Its value is -1.19%.

For `Cc1ccc(NC(=O)CN2CC3CC(C2)[C@H]2CCCC(=O)N2C3)cc1` (stereo partly specified), which “activity change, negative = cytotoxicity” value is on record?
The value was -2.58%.

With `FC(F)(F)c1cccc(C2=NOC3(CCCN(Cc4ccccn4)C3)C2)c1` (stereo unspecified) as the compound, how does the “activity change, negative = cytotoxicity” value read?
The value was -9.31%.

Which “activity change, negative = cytotoxicity” value does the source give for `Cc1cc(NC(=O)c2ccc3c(c2)N(C)C2CCCCCN2C3=O)ccc1F` (stereo unspecified) here?
The value was -3.22% [at 12.5 µM].

With `O=C1CCC2(CCN(Cc3ccc4[nH]ccc4c3)CC2)CN1CCc1ccccc1` as the compound, how does the “activity change, negative = cytotoxicity” value read?
Its value is -9.99%.

Which “activity change, negative = cytotoxicity” value does the source give for `COc1ccc(-c2nc(C(C)C)nc3c2CCN([S+](=O)([O-])c2cccc(C(F)(F)F)c2)CC3)cc1` here?
Its value is -10.8%.

With `O=C(CCc1ccccc1)Nc1ccc([C@@H](O)[C@H]2COCC(=O)N2Cc2ccccc2F)cc1` as the compound, how does the “activity change, negative = cytotoxicity” value read?
The value was 1.47%.

With `O=C(Nc1ccc(Cl)cc1)NC1CCN(C(=O)c2ccc(-c3cncnc3)cc2)CC1` as the compound, how does the “activity change, negative = cytotoxicity” value read?
The value was 0.645% [at 12.5 µM].

For `Cc1ccc(NC(=O)Cn2ccn3nc4c(c3c2=O)CCCCC4)cc1`, which “activity change, negative = cytotoxicity” value is on record?
The value was -18.2%.

For `COc1nc2nc(CC3CC3)n(C)c2cc1-c1cccc(NC(C)=O)c1`, which “activity change, negative = cytotoxicity” value is on record?
The value was -14.5% [at 87.6 µM].

Which “activity change, negative = cytotoxicity” value does the source give for `Cc1cccc(N2Cc3c(NCCCN4CCCCC4)ncnc3N(C)CC2=O)c1` here?
The value was 6.15%.

For `COCC1CN(C2CCC2)CC12CCN(C(=O)c1ccc(C)s1)CC2` (stereo unspecified), which “activity change, negative = cytotoxicity” value is on record?
The value was 11.7%.

With `O=C(Nc1cccc(Cl)c1)C1CCCN(c2ccnc3ccnn23)C1` (stereo unspecified) as the compound, how does the “activity change, negative = cytotoxicity” value read?
The value was -11%.

For `COCCN1C(=O)c2cccn2CC1CNC(=O)CCc1nc(-c2ccccc2)no1` (stereo unspecified), which “activity change, negative = cytotoxicity” value is on record?
Its value is 7.27%.

For `CCOC(=O)C1CCN(C(=O)C2CCc3nnc(CN[S+](C)(=O)[O-])n32)CC1` (stereo unspecified), which “activity change, negative = cytotoxicity” value is on record?
Its value is -2.85%.

Which “activity change, negative = cytotoxicity” value does the source give for `CCc1ccccc1NC(=O)N1CCCC(Cn2c(C)nc3cccnc32)C1` (stereo unspecified) here?
Its value is 0.623%.

Which “activity change, negative = cytotoxicity” value does the source give for `CCCN(Cc1nccn1C)C(=O)c1ccccc1C1CCNC1` (stereo unspecified) here?
Its value is 0.415%.

For `COc1ccc(C(=O)N2C(C(=O)NCC(C)C)COC23CCN(C(=O)C2CCC2)CC3)cc1` (stereo unspecified), which “activity change, negative = cytotoxicity” value is on record?
Its value is 4.16%.

Which “activity change, negative = cytotoxicity” value does the source give for `COC(=O)[C@@H]1Cc2c([nH]c3ccccc23)[C@H]2C[C@H](NCCNC(C)=O)C[C@@H](c3ccc(C)cc3)N21` here?
The value was -6.82%.

For `CCOc1ccc(N(Cc2ccccc2)C(=O)c2nc(SCC)ncc2Cl)cc1`, which “activity change, negative = cytotoxicity” value is on record?
The value was -2.22%.

Which “activity change, negative = cytotoxicity” value does the source give for `CC(C)NC(=O)N1CC(Oc2ccc(-c3noc(-c4cccnc4)n3)cc2)C1` here?
The value was -29.9%.

With `Cc1cccc(C(=O)N2CCC(OC3CCN(Cc4ccccc4)CC3)CC2)c1` as the compound, how does the “activity change, negative = cytotoxicity” value read?
The value was -20.7%.

With `c1cn(-c2ccc(N3CCCCCC3)nc2)c(-c2cc3n(n2)CCCNC3)n1` as the compound, how does the “activity change, negative = cytotoxicity” value read?
The value was 7.54%.

For `COc1cccc(CNC(=O)c2cc(-c3ccccc3)nc3c2cnn3C)c1`, which “activity change, negative = cytotoxicity” value is on record?
The value was 5.25%.

For `O=C(NCc1cccnc1)c1cn2cc(-c3cccc(C(F)(F)F)c3)sc2n1`, which “activity change, negative = cytotoxicity” value is on record?
Its value is -7.27%.

For `COC(=O)CNC(=O)C1CCCN1Cc1ccc(-c2cc(C)cc(C)c2)cc1` (stereo unspecified), which “activity change, negative = cytotoxicity” value is on record?
The value was 5.59%.

With `CCOc1ccc(C(=O)N2C[C@@H](CO)[C@H](c3ccncc3)C2)cc1` as the compound, how does the “activity change, negative = cytotoxicity” value read?
The value was 7.42%.

Which “activity change, negative = cytotoxicity” value does the source give for `CCOc1ccc(CC(=O)N2CCC(C3CCN(C(=O)NC)CC3)C2)cc1` (stereo unspecified) here?
Its value is 6.55% [at 12.5 µM].

For `CCOC(=O)C1CCCN(C(=O)C2CCc3nnc(CN[S+](C)(=O)[O-])n32)C1` (stereo unspecified), which “activity change, negative = cytotoxicity” value is on record?
Its value is 0.593%.

Which “activity change, negative = cytotoxicity” value does the source give for `CCOc1ccccc1NC(=O)N1CCCN(C)c2ccccc21` here?
Its value is -9.62%.

With `Cc1c(C(F)(F)F)nc(-c2ccc(CN3CCNCC3)cc2)[nH]c1=O` as the compound, how does the “activity change, negative = cytotoxicity” value read?
Its value is -0.179%.

For `CC1(c2ccccc2)N(Cc2ccc(O)cc2)C(=O)OC12CCN(Cc1ccc(C#N)cc1)CC2` (stereo unspecified), which “activity change, negative = cytotoxicity” value is on record?
Its value is -18.3%.
